Target: CXorf56
Test: pooled miR-30 sensor sort-seq; sequence = guide strand
Conditions: shRNA

Sequence | sensor-assay potency score (higher = more potent)
TTTCTCTAACTGGCAGTCCAGC | -1.26
TTGGTCATCATCACCTTCTTAG | -0.419
ATATGAGTCAGCAACTTCCCTA | -0.79
TTTCTGAGTATATATGTTCGTT | -0.396
TTCTGAGTATATATGTTCGTTT | -0.865

Target: CYB5D1
Test: as above
Conditions: shRNA

Sequence | sensor-assay potency score (higher = more potent)
TTTGGATCAAACCAGTGGCTGA | -1.34
TACTGAGATAGTCAAATTCTTC | -1.34
TACTTGATCTTCTTGTATCATT | -1.02
TACGTCTTGAGTCTACACGAGT | -1.09
TATTCCTGTGCCAATGACGTTA | -0.429
TACAGAAGTATTGCAGGTGTGT | 0.111
TGAAGTACAGAAGTATTGCAGG | -0.202
TTGAAGTACAGAAGTATTGCAG | 0.794
TTAATGATGCGGATGCTCCGGG | -0.0268
TAGCGGTGTAGGATTTCCCATA | -1.38

Target: CYB5RL
Test: as above
Conditions: shRNA

Sequence | sensor-assay potency score (higher = more potent)
TAGGTGTCCTTAGTGAGCCTGT | 0.0964
TTTAATTAGGTCCTGGCCCAGG | -0.401
TCTAAGTCATCTACTATCCCTC | 0.024
TTCTCTTGGTAACTCCAGGGAA | -0.56
TTAATTAACACTTCAAAGTATC | -1.17
TTCCTCAGTGTCGTCGTCCTCT | -0.09
TTTCTCTTGGTAACTCCAGGGA | -0.389
TTAACACTTCAAAGTATCCTTC | 0.251
TAGCACTTAATTAACACTTCAA | 0.518
TAGAGCAAACCGGACACGGTAG | -0.685
TAGAGGTCAAACACACAGGGTG | -0.0487
TTTATAGAAGAAATCTCCGAAA | -0.391

Target: CYBRD1
Test: as above
Conditions: shRNA

Sequence | sensor-assay potency score (higher = more potent)
TATATTGTTAACATTGTGGTTC | 0.299
TATCAGTCCAACCCAGCTGTGC | -0.838
TTATTTCAAGAAACCATCCTTT | 0.251
TTAAACTCTAGTGCGCTCCCAT | -0.237
TTTAACTCTGAATCTGATTTGT | -0.198
TTTATATTAATCACATCCTTTC | -0.692
TTTTCCTTGCTGCTACTTCATT | -1.57
TACTTCATTGTTTAACTCTGAA | -0.114
TTAACTCTGAATCTGATTTGTC | -0.16
TAGAGCTAGTTTTGAAACGTGA | 0.234
TTCATCAGGAGCTTGCTGCATT | 0.213

Reference: the OligoGym collection
